Source: PubChem BioAssay
CBX7 inh = blocks human CBX7 binding to H3K27me3 peptide. 66,000 tested, 1.1% active. normalised signal (fraction of DMSO) (test concentration not listed). AlphaScreen His6-CBX7 / biotin-H3K27me3 peptide binding; active compounds read low; in the data active = normalised signal below about 0.5
Target sequence (O95931 whole entry, looked up): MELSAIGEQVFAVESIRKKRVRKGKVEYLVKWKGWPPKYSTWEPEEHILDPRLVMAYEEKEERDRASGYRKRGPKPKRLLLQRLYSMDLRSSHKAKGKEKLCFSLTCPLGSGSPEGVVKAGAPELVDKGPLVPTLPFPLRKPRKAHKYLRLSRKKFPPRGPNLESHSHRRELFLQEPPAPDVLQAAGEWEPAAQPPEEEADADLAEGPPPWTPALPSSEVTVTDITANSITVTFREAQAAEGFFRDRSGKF
* = called active by the depositor; ! = not confirmed by another sample. The full list was thinned out, with hits kept by preference.

SMILES | CBX7 inh
CC1CCCC(NC(=O)Cc2ccc(NC3=NC4CS(=O)(=O)CC4S3)cc2)C1C (stereo not drawn) | 0.89
CCc1nnc(NC(=O)c2ccc(S(=O)(=O)N(C)C3CCCCC3)cc2)o1 | 0.065*
Cc1ccc(-c2noc(CCC(=O)N3CCN(c4ccccn4)CC3)n2)cc1 | 0.83
CCN(CC)CCNC(=O)c1cc(-c2ccc(C)c(C)c2)nc2ccccc12 | 1.1
Cc1nc2cc(-c3ccccc3)nn2c(C)c1CCC(=O)NCCCN1CCOCC1 | 1
CCN(CC)S(=O)(=O)c1cccc(C(=O)Nc2nc(COc3ccccc3)cs2)c1 | 0.94
O=C(CN1C(=O)COc2ccc(S(=O)(=O)N3CCCC3)cc21)N1CCC(N2CCCCC2)CC1 | 1.2
CCCCOc1ccc(-c2nc3c(C(=O)OC)c[nH]n3c2NC2CCCCC2)cc1 | 0.19*
CCOc1ccccc1C1CC(c2ccc(OC)cc2)Nc2ncnn21 (stereo not drawn) | 1
CCCc1noc(-c2cc(-c3ccncc3)nc3ccccc23)n1 | 0.44*
Cc1cccc(C)c1NC(=O)c1cnn(-c2ccc(F)cc2)c1C1CCNCC1 | 1
COc1ccc(CSc2nc3ccccc3[nH]2)cc1 | 0.97
COCc1nnc(NC(=O)c2ccc(S(=O)(=O)N(C)C)cc2)o1 | 0.56
COc1cc(-c2nc(-c3ccc(C)c(C)c3)c(-c3ccccc3)[nH]2)cc2c1OCO2 | 0.7
O=C(Nc1nc(-c2ccncc2)cs1)c1ccc(S(=O)(=O)N2CCOCC2)cc1 | 0.97
Cc1c(-c2ccc(Cl)cc2)nc2ccccc2c1C(=O)NCc1ccccc1 | 0.94
CC(NC(=O)c1cccc2c1C(=O)N(Cc1cccnc1)C2)c1cccs1 (stereo not drawn) | 0.95
CC1(C)Cc2ccccc2-c2nnc(-c3cccnc3)n21 | 0.99
Cc1ccc(-n2cc(-c3ccc4c(c3)OCO4)nc2SCC(=O)Nc2cccc(C)c2)cc1 | 0.63
Cc1ccc(OCC(=O)Nc2ccc3oc(-c4ccncc4)nc3c2)cc1 | 0.93
Cc1cc2ncn(CC(O)COc3ccc(C(=O)O)cc3)c2cc1C (stereo not drawn) | 1
O=c1[nH]c2ccc(NCc3ccc(F)cc3)cc2[nH]1 | 0.92
COc1ccc2nc(C)cc(Nc3ccccc3C(=O)O)c2c1 | 0.87
O=C(c1cnn(-c2ccccc2)c1-n1cccc1)N1CCOCC1 | 1
Clc1ccc(-c2csc(Nc3ccccc3)n2)cc1Cl | 0.79
SMILES | CBX7 inh
CCN(CC)CCNC(=O)c1ccc2nc(N3CCOCC3)sc2c1 | 1.3
Cc1cccc2nc(-c3ccsc3)c(Nc3ccc4c(c3)OCO4)n12 | 0.78
CCN(C(=O)c1cc2c(s1)-c1ccccc1OC2)c1ccc(F)cc1 | 1.2
Cc1cc(C)c(NC(=O)CSc2nccn2-c2cccc(Cl)c2)c(C)c1 | 0.88
CCOc1ccc(-c2cc(C(=O)NCCCOC(C)C)c3ccccc3n2)cc1 | 1
CCOc1ccc(CN(C)CCc2ccccn2)cc1 | 0.47*
CCC(=O)Nc1nc(C)c(-c2csc(Nc3ccc(C(=O)O)cc3)n2)s1 | 0.088*!
Cc1ccc(C)c(N2CCN(C(=O)CC3Sc4ccccc4NC3=O)CC2)c1 (stereo not drawn) | 0.5*
O=C(CCCN1C(=O)c2cccnc2C1=O)Nc1ccccc1F | 0.81
CCCCN(CCCC)S(=O)(=O)c1ccc(C(=O)Nc2nnc(CC)o2)cc1 | 0.051*
CCN(CC)S(=O)(=O)c1ccc2oc(C(=O)Nc3ccc(C)c(C)c3)c(C)c2c1 | 1
COc1ccccc1NC(=O)c1ccc(CNc2c(N3CCCCC3)c(=O)c2=O)cc1 | 1.4
Clc1ccc2nc3c(c(Nc4ccc5c(c4)OCCO5)c2c1)CCCC3 | 0.8
CCOc1ccccc1CN(CCc1ccc2c(c1)OCO2)Cc1ccccn1 | 0.069*
Cc1cccc2nc(-c3ccncc3)c(Nc3ccc4c(c3)OCO4)n12 | 0.99
CCC(C)NC(=O)c1ccc2c(c1)N(Cc1ccc(C)cc1)C(=O)c1ccccc1S2 (stereo not drawn) | 0.78
Cc1cccc(NC(=O)CSc2nccn2-c2ccc(Cl)cc2)c1C | 0.44*
Cc1ccc(NC(=O)C(=O)NCCCn2ccnc2)cc1Cl | 0.91
CCc1ccc(NS(=O)(=O)c2ccc3[nH]cc(C(=O)NCc4ccccn4)c(=O)c3c2)cc1 | 1
Cc1cc(NS(=O)(=O)c2ccc(N3CCCC3=O)cc2)no1 | 1.2
COc1ccc(NC2c3ccccc3C(=O)N2Cc2ccccc2Cl)cc1 (stereo not drawn) | 0.82
Cc1ccn2c(Nc3ccc4c(c3)OCO4)c(-c3ccsc3)nc2c1 | 0.91
COC(=O)c1ccc(N2C(=O)CC(NCCN3CCOCC3)C2=O)cc1 (stereo not drawn) | 0.92
CCN1CCCc2cc(CN(C(=O)Nc3ccc(C)c(C)c3)C3CCCC3)ccc21 | 0.44*
Cc1nc(NC(=O)c2ccccc2)sc1-c1csc(Nc2ncccn2)n1 | 1
SMILES | CBX7 inh
Cc1nn(C)c(C)c1S(=O)(=O)N(CC(=O)Nc1ccc(F)cc1)c1ccc(C(C)C)cc1 | 1.2
COc1cc(OC)cc(C(=O)Nc2cccc(-c3nc4cc(Cl)ccc4o3)c2)c1 | 1
Cc1cccc2nc(-c3ccccn3)c(Nc3ccc4c(c3)OCO4)n12 | 0*
Cc1ccccc1Nc1c(-c2ccccn2)nc2cnccn12 | 0.8
Cc1ccc(Nc2nnc(C(C)(C)C)c(=O)[nH]2)cc1 | 1.3
Ic1ccc(-c2csc(Nc3ccc4ccccc4c3)n2)cc1 | 0.88
COc1ccc(OC)c(NC(=O)c2cnc3sccn3c2=O)c1 | 1
COc1ccccc1C(=O)Nc1c2c(nc3c1CCC3)CCCC2 | 0.95
CCc1nnc(NC(=O)c2ccc(C(C)(C)C)cc2)s1 | 0.99
COc1ccccc1Nc1nc(C)nc2sc(C)c(C)c12 | 1
O=C1C2=C(Nc3ccccc3SC2c2cccs2)c2ccccc21 (stereo not drawn) | 0.4*
CC1CCCN(S(=O)(=O)c2ccc(C(=O)Nc3nc(-c4ccccn4)cs3)cc2)C1 (stereo not drawn) | 0.22*
CCn1cnc2cc(NCc3ccncc3)ccc21 | 0.96
CCCC(=O)NC(c1ccccc1)c1cc(Cl)c2cccnc2c1O (stereo not drawn) | 0.63
Cc1cc(NC2c3ccccc3C(=O)N2Cc2ccccc2)ccc1Br (stereo not drawn) | 0.65
CCOc1ccccc1NC(=O)c1c(NCc2ccccn2)sc2c1CCC2 | 0.94
Cc1cc(C)n2c(Nc3ccccc3C)c(-c3ccccn3)nc2n1 | 1.1
COc1cccc(NC(=O)CNC(=O)Cn2cnc3sc(C)cc3c2=O)c1 | 0.99
COc1nc(OC)nc(-n2cnc(NC(=O)Nc3ccc(Cl)cc3)n2)n1 | 0.25*
CCCCn1c(=N)n(CC(O)COc2cccc(C)c2)c2ccccc21 (stereo not drawn) | 0.65
CCOc1ccccc1NC(=O)CSc1nccn1-c1cccc(C)c1 | 0.76
COc1ccc(-c2nc3ccc(C(=O)O)cc3nc2-c2ccc(OC)cc2)cc1 | 1.1
O=C(Nc1nnc(C2CC2)o1)c1ccc(S(=O)(=O)N2CCCc3ccccc32)cc1 | 0.69
COc1ccc(Cl)cc1NC(=O)c1cc(-c2ccc(C)cc2C)nc2ccccc12 | 1
